GRK2 aptamer HTS – blocks RNA aptamer binding to human GRK2; P25098; bead flow cytometry, FAM-aptamer displacement from GRK2; inhibition of aptamer binding, % at 10 µM; 330,000 compounds, 0.59% hits; AID 488847;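 active = inhibition of aptamer binding above 40%, roughly 3 SD of noise, on plates passing a quality check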;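 note: median bead fluorescence of bound FAM aptamer so fluorescent compounds give negative values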
Target sequence (P25098 whole entry, looked up): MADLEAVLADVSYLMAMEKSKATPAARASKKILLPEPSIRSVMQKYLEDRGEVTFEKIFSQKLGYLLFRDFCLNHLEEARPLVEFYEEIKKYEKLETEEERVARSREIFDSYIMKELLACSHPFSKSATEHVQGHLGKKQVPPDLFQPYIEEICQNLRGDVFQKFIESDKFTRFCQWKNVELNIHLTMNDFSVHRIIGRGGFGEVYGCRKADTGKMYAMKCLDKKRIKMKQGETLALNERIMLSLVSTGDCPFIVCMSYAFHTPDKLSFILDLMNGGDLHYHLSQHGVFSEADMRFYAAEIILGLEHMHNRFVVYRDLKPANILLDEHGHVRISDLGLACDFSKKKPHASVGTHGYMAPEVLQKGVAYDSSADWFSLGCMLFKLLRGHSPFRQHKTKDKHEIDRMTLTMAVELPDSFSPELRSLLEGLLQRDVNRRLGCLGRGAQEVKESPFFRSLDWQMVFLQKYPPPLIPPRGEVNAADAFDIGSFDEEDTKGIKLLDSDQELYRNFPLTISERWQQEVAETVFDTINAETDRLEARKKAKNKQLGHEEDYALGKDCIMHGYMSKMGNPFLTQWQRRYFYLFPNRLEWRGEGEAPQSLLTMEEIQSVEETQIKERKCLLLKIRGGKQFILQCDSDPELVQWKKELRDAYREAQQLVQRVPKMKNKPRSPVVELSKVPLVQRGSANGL
Rtt109 Vps75 – blocks Candida albicans Rtt109/Vps75 acetyltransferase activity | 330,000 compounds, 0.16% hits | inhibition, % at 34.9 µM | purified Rtt109/Vps75, ThioGlo CoA-SH fluorescence, 4 h | Q5AAJ8;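 active = inhibition of at least 50% in every replicate; inconclusive = best replicate reaches 50% inhibition but some replicates fall short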
Efflux pump inh – blocks antifungal efflux pumps in multiplex yeast assay | 330,000 compounds, 0.44% hits | S. cerevisiae Candida pump triplex, Nile Red efflux | inhibition, % at 10 µM;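 active = plate passing quality check with inhibition over a set limit, or well fluorescence over plate mean plus 4 SD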;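 note: Nile Red retained in pooled yeast measured as flow cytometry median fluorescence; higher means more Nile Red kept so more efflux inhibition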
HDAC3 inh – blocks human histone deacetylase 3 | O15379 | recombinant HDAC3, fluorogenic peptide/trypsin coupled, fluorescence | inhibition, % at 8.3 µM | 320,000 compounds, 0.15% hits | AID 2718; in the data active = inhibition above about 26%, passing the limit was not always enough; inconclusive = no clear call, values can overlap the other calls
Rce1 inhib – inhibitors of yeast Ras-converting enzyme; 290,000 compounds, 0.27% hits; calls only; Q03530; yeast membranes, quenched prenylated peptide cleavage fluorescence;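 active = fall in fluorescence gain of 50% or more versus controls, with final raw signal at or below 3038400; inconclusive = same 50% fall but final raw signal above 3038400; inactive = fall in fluorescence gain under 50%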
ALR H2O2 inh – inhibitors of human sulfhydryl oxidase ALR. 290,000 compounds, 3.8% hits. inhibition, % (test concentration not listed). purified ALR, DTT oxidation, H2O2 HRP-luminol luminescence;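 active = mean replicate inhibition above about 79%, with every replicate also reaching it, limit read from the data; inconclusive = only one of the two criteria met; inactive = mean below limit and not every replicate reaching it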
Numbers stand for hits; – = inactive; ? = inconclusive; · = no result given; + = active, no number. In the library only some 4.5% were active in any assay of this set; here they are far more common.

SMILES | GRK2 aptamer HTS | Rtt109 Vps75 | Efflux pump inh | HDAC3 inh | Rce1 inhib | ALR H2O2 inh
Cc1ccc(C)c(NC(=O)NNS(=O)(=O)c2ccc(C)c(C)c2)c1 | – | – | – | – | – | 85.4
O=C(Cc1ccc(Br)cc1)OCC(=O)c1ccc[nH]1 | – | – | – | – | · | –
COc1ccc(S(=O)(=O)Cc2ccc(C(=O)N3CCCC3)o2)cc1 | – | – | – | – | – | 93.7
O=C1C=C(O)c2c(O)cc(O)c(O)c2C1=O | – | – | – | – | – | 98
O=C(COc1ccccc1-c1ccccc1)c1ccccc1 | – | – | – | · | – | ·
Cc1ccccc1C(=O)Nc1ccc(Br)cn1 | – | – | – | – | – | –
CS(=O)(=O)N1CCc2cc(C(=O)Nc3ccc(O)cc3)ccc21 | – | – | – | – | – | 99.1
Cc1noc(C(=O)N2CCN(c3ccccc3)CC2)c1Cl | – | – | – | – | – | 96
CCN(CC(=O)NC1CCS(=O)(=O)C1)C(C)C(=O)Nc1ccc(F)cc1 (stereo not drawn) | – | – | – | – | · | ·
Nc1ncnc2c1ncn2[C@@H]1O[C@H](CNS(=O)(=O)c2ccc3c(c2)CCN(C(=O)C(F)(F)F)C3)[C@@H](O)[C@H]1O | – | – | – | · | · | ·
CC1(C)CC(=O)C2=C(C1)NC(=S)C(C#N)C21CCCCC1 (stereo not drawn) | – | – | – | 39 | – | –
Cc1cc2n(n1)C(c1ccccc1Cl)Nc1ccccc1-2 (stereo not drawn) | – | – | – | – | – | 98
Oc1cccc(Nc2c3ccccc3nc3ccccc23)c1 | – | – | – | – | – | 99.3
Cc1nc2ccccc2n1CC(=O)c1ccc(O)c(O)c1 | – | – | – | – | · | 98
CN(C(=O)CCc1nc(-c2ccccc2F)no1)c1ccccc1 | – | 55 | – | – | – | –
CCCN1C(=O)c2ccccc2NC1c1ccc(OC)cc1OC (stereo not drawn) | – | – | – | – | – | –
CC(=O)N(C(C)=O)n1c(C)nc2sc3c(c2c1=O)CCCC3 | – | – | – | – | – | 97
Cc1cc(C(=O)Nc2nc3c(C)cccc3s2)c(C)o1 | – | – | – | – | – | 95.4
Cc1ccc(S(=O)(=O)NNC(=O)CCC(=O)Nc2ccc(C)c(C)c2)cc1 | – | – | – | – | – | –
CC(C)[C@H](NC(=O)[C@@H]1Cc2ccccc2CN1C(=O)OC(C)(C)C)C(=O)NCc1ccco1 | – | – | – | – | – | –
Cc1ccc(S(=O)(=O)N2CCC(C(=O)O)CC2)cc1 | – | – | – | – | – | ·
O=C(CCS(=O)(=O)c1ccc2c(c1)NC(=O)CS2)NCCc1ccc(Cl)cc1 | – | – | – | – | – | –
COC(=O)c1cc(CN2CCN(c3ccccc3)CC2)ccc1O | – | – | – | – | – | 98
CC(NC(=O)c1cc(F)c(F)cc1Cl)C1CC2CCC1C2 (stereo not drawn) | – | – | – | – | – | –
O=C(COC(=O)c1ccccc1Cc1ccccc1)NC1CCS(=O)(=O)C1 (stereo not drawn) | – | – | – | – | + | –
SMILES | GRK2 aptamer HTS | Rtt109 Vps75 | Efflux pump inh | HDAC3 inh | Rce1 inhib | ALR H2O2 inh
O=C(c1ccc(CS(=O)Cc2ccccc2Cl)o1)N1CCN(c2ccccn2)CC1 (stereo not drawn) | – | – | – | – | – | 99
C[C@H](CO)N1C[C@H](C)[C@@H](CN(C)C(=O)Nc2ccc3c(c2)OCO3)Oc2c(NS(=O)(=O)c3ccc(F)cc3)cccc2C1=O | – | – | – | – | · | –
CCN(CC)c1ccc(NC(=S)NC(=O)C2CCC2)cc1 | – | – | – | – | – | 98.6
CCn1c(N)c(C(=O)NC2CCCCC2)sc1=S | – | – | – | – | – | 98.2
CCC1COCCS(=O)(=O)N1Cc1cccc(C(F)(F)F)c1 (stereo not drawn) | – | – | – | – | – | –
Oc1cc(O)cc(/C=C/c2ccc(O)c(O)c2)c1 | – | – | – | – | · | 99
COc1cccc(CN(C)C(=O)Cc2c[nH]c3ccccc23)c1 | – | – | – | – | – | –
COC(=O)c1sccc1NC(=O)Cn1nnc(-c2ccccc2C)n1 | – | – | – | – | – | –
CCOC(=O)c1nc(NNC(=O)c2ccc([N+](=O)[O-])cc2)sc1C | – | – | – | – | – | 99
O=C(CSc1nc2ncc(Cl)cc2[nH]1)N1CCC(Cc2ccccc2)CC1 | – | – | – | – | · | –
C=CCn1c(-c2ccc(OC)cc2)nc2ccccc21 | – | – | – | – | – | –
CCN(CC)S(=O)(=O)c1cccc(NC(=O)CNc2cccc(S(=O)(=O)N3CCOCC3)c2)c1 | – | – | – | – | – | –
COCn1c(-c2ccccc2)nc2ccccc21 | – | – | – | – | · | –
O=C(O)c1ccccc1NC(=O)c1ccccc1Nc1ccccc1 | – | – | – | – | – | 98
O=C(Cc1ccccc1)N1CCN=C1SCc1ccc([N+](=O)[O-])cc1 | – | – | – | – | – | ·
O=C(c1csc2c1CCCC2)n1cccn1 | – | – | – | 78.8 | – | –
COc1ccc(OC)c(S(=O)(=O)NC(C)c2cnn(-c3ccccn3)c2C)c1 (stereo not drawn) | – | – | – | – | – | –
Cc1ccc(NC2CCCN(C(=O)CSc3ccncc3)C2)cc1C (stereo not drawn) | – | – | – | – | – | 98.2
CCN1Cc2cc(OC)ccc2-c2ccccc2S1(=O)=O | – | – | – | · | · | ·
O=S(=O)(Nc1ccc(O)c(Sc2nc3ccccc3s2)c1)c1cccc2ccccc12 | – | 57.7 | – | – | – | –
O=c1[nH]ncc(N/N=C\c2ccc(O)cc2O)c1Cl | – | – | – | – | – | 96
CCc1ccc(NC(=O)C(=O)NCC2CCCN2S(=O)(=O)c2cccs2)cc1 (stereo not drawn) | – | – | – | – | – | –
COc1cccc(NC(=O)c2ccc3nc(C)sc3c2)c1 | – | – | – | – | – | –
O=C(O)c1cccc(-n2c(O)c(C=C3N=c4ccccc4=N3)sc2=S)c1 | – | – | – | – | – | 99
CC(OC(=O)Cc1c(F)cccc1Cl)C(=O)NC1(C#N)CCCCC1 (stereo not drawn) | – | – | – | – | – | –
SMILES | GRK2 aptamer HTS | Rtt109 Vps75 | Efflux pump inh | HDAC3 inh | Rce1 inhib | ALR H2O2 inh
O=[N+]([O-])c1ccc(-c2cn(-c3ccccc3F)c(=S)[nH]2)cc1 | – | – | – | – | – | 84
N#CCC(=O)Nc1ccc(C(=O)N2CCN(c3ccccn3)CC2)cc1 | – | – | – | – | – | –
O=C(C1CCN(S(=O)(=O)c2cccc3cccnc23)CC1)N1CCCCC1 | – | – | – | – | – | –
Oc1cccc(Nc2nc(-c3ccccc3Cl)nc3ccccc23)c1 | – | – | – | – | – | 87.9
c1ccc(CCNc2ccc3c(c2)Cc2ccccc2-3)nc1 | · | – | · | · | · | ·
COC(=O)c1ccc(NC2CC(=O)N(c3ccccc3C)C2=O)cc1 (stereo not drawn) | – | – | – | – | – | –
CNc1ccc(C2(O)C(=O)c3ccccc3C2=O)cc1 | – | · | – | – | – | 83.2
COc1ccc(NC(=O)NCc2ccccn2)c(OC)c1 | – | – | – | – | – | –

Assay outcomes: PubChem BioAssay, several laboratories
